Compound activity deposited in PubChem BioAssay by Broad Institute.
This is one part of a sample in which hits are shown more often than they occur.
PDI turbidity: blocks human protein disulfide isomerase activity. actives 0.052% (n = 350,000). PDI insulin aggregation turbidity, A650, 90 min. P07237. inhibition, % at 10 µM;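 active = mean inhibition across replicates of 30% or more, whatever share of single replicates reach that level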
HDAC3 inh: blocks human histone deacetylase 3 | O15379 | recombinant HDAC3, fluorogenic peptide/trypsin coupled, fluorescence | inhibition, % at 8.3 µM | actives 0.15% (n = 320,000) | AID 2718; in the data active = inhibition above about 26%, passing the limit was not always enough
ERAP1 inh: blocks human ERAP1 aminopeptidase activity; inhibition, % at 10.7 µM; recombinant ERAP1, Leu-AMC fluorescence, 60 min; actives 0.15% (n = 340,000);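 active = mean replicate inhibition of at least 30%, or all replicates individually reaching that 30% level; inactive = mean below 30% and not every replicate reaching it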;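 note: 0% = neutral control wells and 100% = L-leucinethiol positive control wells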
SIRT5 inh: inhibitors of human sirtuin-5 desuccinylase; inhibition, % at 15 µM; Purified SirT5, succinyl-peptide AMC, trypsin-coupled fluorescence; AID 652115; actives 1.1% (n = 330,000); in the data active = inhibition above about 15%
ERp5 inh: blocks human ERp5 reductase activity on insulin; Q15084; ERp5 insulin aggregation, absorbance 650 nm, 90 min; inhibition, % at 9.99 µM; actives 0.05% (n = 350,000); AID 651711;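 active = mean replicate inhibition above about 25%, with every replicate also reaching it, limit read from the data, passing the limit was not always enough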
Numbers without * were called inactive.

Results for C[C@@H]1CN([C@@H](C)CO)C(=O)Cc2cc(NC(=O)Nc3ccccc3)ccc2O[C@H]1CN(C)S(=O)(=O)c1ccc(F)cc1 ?
ERAP1 inh: -1; SIRT5 inh: 18*; ERp5 inh: 4

What do the screens show for `COC(=O)c1cc(S(=O)(=O)NCc2ccc(Br)cc2)c[nH]1`?
PDI turbidity: -5; HDAC3 inh: -7; ERAP1 inh: 2; SIRT5 inh: 22*; ERp5 inh: -1

What do the screens show for `C[n+]1ccccc1/C=C/c1ccc(F)c(F)c1`?
PDI turbidity: -4; HDAC3 inh: 11; ERAP1 inh: 4; SIRT5 inh: -1; ERp5 inh: 4

What do the screens show for `CCCC#Cc1ccc([C@H]2[C@H](CO)N3C(=O)CN(C(=O)Cc4cccnc4)C[C@@H]23)cc1`?
ERAP1 inh: 0; SIRT5 inh: -3; ERp5 inh: 7

Results for CCCC#Cc1ccc(CC[C@H]2O[C@H]3CC[C@@H](CO)O[C@H]3C[C@H]2NS(=O)(=O)c2ccccc2)cc1 ?
ERAP1 inh: -1; SIRT5 inh: 20*; ERp5 inh: -3

What do the screens show for `Cc1ccc(N2NC(=O)/C(=C/c3ccc(-c4ccc(Cl)c(C(=O)O)c4)o3)C2=O)cc1C`?
PDI turbidity: 21; HDAC3 inh: -2; ERAP1 inh: 0; SIRT5 inh: 1; ERp5 inh: -7

What do the screens show for `O=S(=O)(NCc1ccc2c(c1)OCO2)c1ccccc1F`?
PDI turbidity: -19; HDAC3 inh: 4; ERAP1 inh: -1; SIRT5 inh: 22*; ERp5 inh: 0

Results for CCO[C@@H]1OC(C(=O)NCc2nc3ccccc3[nH]2)=C[C@H](c2csc3ccccc23)[C@H]1CCCO ?
PDI turbidity: 9; HDAC3 inh: 20; ERAP1 inh: -2; SIRT5 inh: 31*; ERp5 inh: 7

How did CC(C)C[C@H]1COc2cc(N3CC[C@H](O)C3)ccc2S(=O)(=O)N1 do in these assays?
SIRT5 inh: 33*; ERp5 inh: -8

What do the screens show for `C[C@@H]1CN([C@@H](C)CO)C(=O)c2c(c3ccccc3n2C)-c2ccccc2CO[C@@H]1CN(C)Cc1ccc(-c2ccccc2)cc1`?
ERAP1 inh: -5; SIRT5 inh: 17*; ERp5 inh: -2

How did COc1ccc(CCNC(=O)COC(=O)CCC(=O)c2cccs2)cc1OC do in these assays?
PDI turbidity: -1; HDAC3 inh: 2; ERAP1 inh: -1; ERp5 inh: -8

What do the screens show for `Cc1noc(C)c1S(=O)(=O)N(C)C[C@H]1Oc2ccc(NC(=O)CCCN(C)C)cc2C(=O)N([C@@H](C)CO)C[C@H]1C`?
ERAP1 inh: 0; SIRT5 inh: -6; ERp5 inh: 1

What do the screens show for `O=C(Nc1ccccc1C(=O)O)c1cc(S(=O)(=O)Nc2ccccc2)ccc1Cl`?
PDI turbidity: -51; HDAC3 inh: -6; ERAP1 inh: 0; SIRT5 inh: 23*; ERp5 inh: -7

What do the screens show for `CCOC(=O)Cc1csc(NC(=O)CC)n1`?
PDI turbidity: 5; HDAC3 inh: 6; ERAP1 inh: 0; ERp5 inh: 4

What do the screens show for `C[C@@H]1CCCCO[C@H](CN(C)Cc2ccncc2)[C@H](C)CN([C@@H](C)CO)C(=O)c2cc(NS(=O)(=O)c3ccc(F)cc3)ccc2O1`?
ERAP1 inh: 0; SIRT5 inh: 8; ERp5 inh: 2

Results for COc1ccc2c3c(n(C)c2c1)[C@H](CO)N(C(=O)C1CCCCC1)CC31CCN(C(=O)c2ccncc2)CC1 ?
ERAP1 inh: -2; ERp5 inh: 2

Results for CCc1csc(CCNC(=O)C2CCC(=O)N(CCc3cccc(F)c3)C2)n1 (stereo not drawn) ?
PDI turbidity: 7; HDAC3 inh: 6; ERAP1 inh: -1; SIRT5 inh: 0; ERp5 inh: 28*

Results for CCNC(=O)Nc1ccc2c(c1)C(=O)N(C)[C@H]1CC[C@H](CC(=O)NCc3ccc(F)cc3)O[C@H]1CO2 ?
ERAP1 inh: 0; SIRT5 inh: -7; ERp5 inh: 0

What do the screens show for `CO[C@@H]1CN(C)C(=O)c2ccc(NC(=O)C3CCOCC3)cc2OC[C@H](C)N(Cc2cccnc2)C[C@@H]1C`?
ERAP1 inh: 0; ERp5 inh: 11

What do the screens show for `Cc1cccc(C)c1Nc1nnc(SCC(=O)c2ccc(Br)s2)s1`?
PDI turbidity: 8; HDAC3 inh: 27*; ERAP1 inh: 7; SIRT5 inh: 2; ERp5 inh: 4

How did CCNC(=O)c1ccc(NC(=O)CC2SC(N3CCCC3)=NC2=O)cc1 (stereo not drawn) do in these assays?
PDI turbidity: -8; HDAC3 inh: -5; ERAP1 inh: -8; SIRT5 inh: -8; ERp5 inh: -5

Results for CNC(=O)C[C@@H]1CC[C@H]2[C@@H](COC[C@@H](O)CN2S(=O)(=O)c2ccc(Oc3ccccc3)cc2)O1 ?
ERAP1 inh: 2; SIRT5 inh: 0; ERp5 inh: 1

What do the screens show for `COc1ccc(S(=O)(=O)N(C)C[C@@H]2OCCCC[C@H](C)Oc3ccc(NS(=O)(=O)c4ccc(Cl)cc4)cc3C(=O)N([C@@H](C)CO)C[C@H]2C)cc1`?
ERAP1 inh: 2; SIRT5 inh: 21*; ERp5 inh: 1

Results for COc1cccc(C(=O)Nc2ccc3c(c2)OC[C@@H](C)N(C)C[C@@H](C)[C@H](OC)CN(C)C3=O)c1 ?
ERAP1 inh: 1; SIRT5 inh: 0; ERp5 inh: -1

What do the screens show for `COCCNC(=O)c1cc2c(c(-c3cccc(-c4ccc(C#N)cc4)c3)n1)[C@H](CCO)N(C(=O)CC1CC1)C2`?
ERAP1 inh: -3; SIRT5 inh: 2; ERp5 inh: -2

What do the screens show for `C[C@H]1CN([C@@H](C)CO)C(=O)Cc2cc(NC(=O)Cn3cnnn3)ccc2O[C@@H]1CN(C)C(=O)Nc1ccc(C(F)(F)F)cc1`?
ERAP1 inh: 2; SIRT5 inh: 2; ERp5 inh: -5

What do the screens show for `COc1ccc(S(=O)(=O)Nc2cccc3c2O[C@H](CN(C)S(=O)(=O)c2ccc(Cl)cc2)[C@@H](C)CN([C@@H](C)CO)C3=O)cc1`?
ERAP1 inh: -2; SIRT5 inh: -1; ERp5 inh: 1

Results for CCCN(CCC)CCN1CCN(C(=O)[C@H](CCc2ccccc2)NC(=O)[C@H]2O[C@@H](n3cnc4c(N)ncnc43)[C@H](O)[C@@H]2O)CC1 ?
ERAP1 inh: -2; SIRT5 inh: 29*; ERp5 inh: 3

Results for CCN(CC)c1nc(Nc2ccc(Cl)cc2)nc(OCC#N)n1 ?
PDI turbidity: -2; HDAC3 inh: 32*

How did Cc1cc(C(=O)Nc2cccc3c2O[C@H](CN(C)CC2CC2)[C@H](C)CN([C@H](C)CO)C3=O)n(C)n1 do in these assays?
ERAP1 inh: 1; SIRT5 inh: 16*; ERp5 inh: 0
